Screens deposited in PubChem by National Center for Advancing Translational Sciences (NCATS).
SARS PLpro yeast: qHTS of Yeast-based Assay for SARS-CoV PLP | Potency, µM (doses to about 32.9 µM), without a hit: at the top dose activity, positive = growth rescue, usual class: activators | S. cerevisiae expressing SARS-CoV PLpro, growth rescue | 330,000 compounds, 0.19% hits; calls by dose curve; further: potency means the concentration at half of the fitted maximal effect; 0% is about no effect; nearly all actives have a fitted effect of over 55% in size
Pf growth 96h: Primary qHTS for delayed death inhibitors of the malarial parasite plastid, 96 hour incubation | P. falciparum luciferase reporter growth, 96 h | Potency, µM (series often up to 28.7 µM), for inactives: at the top dose activity change, negative = inhibition, usual class: inhibitors | 320,000 compounds, 6.9% hits | AID 504834, 2011; further: potency means the concentration at half of the fitted maximal effect; on the % scale 0 is the no-effect control and ±100 the full control effect
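P. falciparum expressing integrated firefly luciferase, in erythrocytes at 2% hematocrit, 0.05% parasitemia, incubated with compounds 96 h at 37 C, 5% CO2. Growth inhibition read as loss of luminescence; two-generation exposure targets delayed-death apicoplast inhibitors.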
Cycloheximide cs: Cycloheximide Counterscreen for Small Molecule Inhibitors of Shiga Toxin; max response, %; cell reporter, cycloheximide protein synthesis inhibition counterscreen; 300,000 compounds, 12% hits; AID 2314, 2010; in the data active means max response mostly above about 13%, no sharp cut-off; inactive means mostly below about 14%; further: read at 38.3 µM for the half of the compounds with a filed dose; 0% is about no effect
Pf growth 48h: Primary qHTS for delayed death inhibitors of the malarial parasite plastid, 48 hour incubation. P. falciparum luciferase growth in erythrocytes, 48 h. Potency, µM (highest dose often 28.7 µM), for inactives: at the highest dose activity change, negative = inhibition, actives largely listed as inhibitors. 310,000 compounds, 5.9% hits; further: potency means the concentration at half of the fitted maximal effect; on the % scale 0 is the no-effect control and ±100 the full control effect
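Cell-based growth assay: transgenic P. falciparum expressing firefly luciferase, cultured in red cells within RPMI 1640 containing 0.5% w/v Albumax, 24 mM bicarbonate and gentamycin. A drop in luciferase activity indicates inhibition.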
AMA1-RON2 inh: qHTS for Inhibitors of AMA1-RON; Towards Development of Antimalarial Drug Lead: Primary Screen; 360,000 compounds, 0.2% hits; AlphaScreen AMA1-biotinylated RON2 peptide binding; Potency, µM (highest dose often 58.2 µM), for inactives: at the top dose activity change, negative = inhibition, most hits filed as inhibitors; AID 720542, 2013;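 further: potency means the concentration at half of the fitted maximal effect; 0% = vehicle wells and -100% = peptide control; nearly all actives have a fitted effect of over 45% in size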
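AMA1 (3D7) with his tag at 25 nM final met compounds first, then biotinylated RON2 peptide at 25 nM; detection used donor plus acceptor beads, 10 µg/mL apiece, read by AlphaScreen after 30 min at room temperature.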
Shiga inhibitor: A qHTS for Small Molecule Inhibitors of Shiga Toxin; inhibition, % at 38.7 µM; Vero cells, Shiga toxin protein synthesis inhibition reporter; 290,000 compounds, 9.2% hits; in the data active means inhibition mostly above about 28%, no sharp cut-off; inactive means mostly below about 43%; further: 0% is about no effect
Starred values were filed as active, the others as inactive; i = inactive; ? = inconclusive; · = no result shown; [ ] = remark or other dose. Only some compounds are listed: those with a hit (about 19% of all), similar ones and a draw of the others. Unless noted, the call rests on the fitted dose curve; in most records, active means well fitted curve in the direction sought with a large enough effect; inconclusive means small, poorly fitted or top-dose-only effect, or another doubt; inactive means no such curve, though single readings can be large; an effect the other way counts as inactive or inconclusive.

SMILES	SARS PLpro yeast	Pf growth 96h	Cycloheximide cs	Pf growth 48h	AMA1-RON2 inh	Shiga inhibitor
CCc1nc2c(OCC(=O)N3CCOCC3)cccn2c1N(C=O)Cc1ccccc1	·	·	·	·	-10%	·
CCN(Cc1ccccc1)S(=O)(=O)c1ccc(OC)cc1	-4%	?	-1	?	19%	-17
CC(=O)N(c1ccccc1)C1CC(C)N(C(=O)c2ccccc2)c2ccccc21 (stereo not drawn)	4%	17%	4	0%	6%	·
O=C(COC(=O)c1ccccc1)NC1CCCC1	-1%	88%	84*	97%	-3%	109*
CCCn1nnc(NC(=O)c2cc3ccccc3o2)n1	-12%	-2%	43*	237%	-4%	74*
CCCc1nc2nc(C)c(NS(=O)(=O)c3ccc(Cl)cc3)c(=O)n2[nH]1	-2%	432%	2	20%	-1%	-20
COc1ccc2[nH]cc(CCn3ccc(O)c(C/C=C/c4ccccc4)c3=O)c2c1	0%	?	-3	9.3µM*	?	1
CC(C)CC1NC(=S)N(Cc2ccccc2)C1=O (stereo not drawn)	-15%	9.3µM*	-3	?	57%	21
O=C(Nc1ccc(S(=O)(=O)Nc2ncccn2)cc1)c1ccccc1NS(=O)(=O)c1ccc(Cl)cc1	0%	37%	7	1%	6%	-12
Cc1cc(SCc2ccc([N+](=O)[O-])cc2)nc(=O)[nH]1	0%	-11%	23	29%	-7%	22
Cc1ccc(/C=C/C(=O)Nc2nnc(SCc3ccc(C#N)cc3)s2)o1	-27%	21%	-1	7%	47%	-10
CCOc1nc2cccc(C(=O)O)c2n1Cc1ccc(-c2ccccc2-c2nn[nH]n2)cc1	·	2.1µM*	·	?	·	·
COc1ccc(N=C2SCC(=O)N2C)cc1	·	·	·	·	1%	·
Cc1cc(N2CCOCC2)ccc1/C=C1/SC(=O)NC1=O	7%	-13%	31*	405%	-9%	82
O=C(CSc1nnc(-c2ccc(Cl)s2)o1)N1CCOCC1	28%	?	15	18%	·	62*
O=C(NC1C2CC3CC(C2)CC1C3)c1ccc2c(c1)OCO2 (stereo not drawn)	-6%	?	28*	-5%	4%	36*
CCOC(=O)c1cc(-c2ccccc2)sc1NC(=O)C(C)(C)C	9%	?	-4	9.3µM*	11%	20
O=C(C1=C[C@H](C2CCCCC2)C[C@H](OCc2ccc(CO)cc2)O1)N1CCOCC1	0%	?	1	-7%	4%	13
COc1ccc(/C=N/NC(=O)c2ccncc2)cc1CN1CCOCC1	-1%	23%	-1	4%	4%	3
Cc1ccc(/C(=N/Nc2nc3ccccc3s2)C2=C(O)c3ccccc3C2=O)cc1	15%	102%	19	33%	41%	44*
CN1CCN(CC(=O)Nc2ccc(OCc3ccccc3)cc2)CC1	9%[6.58 µM]	38%	36*	·	·	64
O=C1/C(=C/c2cccnc2)N=C2CCCCCN12	3%	10%	-1	6%	1%	11
CCOc1ccc(-c2cnc3n2CCCCC3)cc1	1%	?	8.6*	-24%	-9%	15
CN(CC(=O)Nc1ccc(Cl)c(C(F)(F)F)c1)C(=O)C1CC(=O)N(C2CCCC2)C1 (stereo not drawn)	4%[6.58 µM]	?	·	?	-3%	·
Cc1ccc(NC(=O)c2ccc(S(=O)(=O)NCc3cccnc3)cc2)c(C)c1	1%	3%	1	11%	-12%	-4
SMILES	SARS PLpro yeast	Pf growth 96h	Cycloheximide cs	Pf growth 48h	AMA1-RON2 inh	Shiga inhibitor
Cc1cc(C)cc(NC(=O)C2(c3cccs3)CCOCC2)c1	17%	?	-2	-2%	6%	-5
CC(=O)Nc1ccc(Nc2ccc(S(=O)(=O)C(F)(F)F)cc2[N+](=O)[O-])cc1	-60%	?	12	15µM*	-7%[11.6 µM]	0
CCCCN(CCCC)CC(O)COc1ccccc1Br (stereo not drawn)	2%	93%	-4	4.1µM*	-8%	12
Cc1ccc(S(=O)(=O)NCC2CCC(C(=O)NCCCOC(C)C)CC2)cc1 (stereo not drawn)	18%	40%	-1	?	·	-11
Cc1ccc(CNC(=O)Cn2cnc3c(NC(=O)OCc4ccccc4)ncnc32)o1	-1%	-2%	·	13%	0%	·
Nc1cc(N)cc(-c2nc3ccccc3[nH]2)c1	-2%	?	23*	-9%	-29%	13
COc1ccc(S(=O)(=O)n2ccc(C(C)Oc3ccc(-c4ccccc4)c(F)c3)n2)cc1 (stereo not drawn)	-2%	17µM*	11	13µM*	0%	4
NS(=O)(=O)c1ccc(CCNS(=O)(=O)Cc2ccc(Cl)cc2)cc1	2%	13µM*	3	10%	1%	-2
CC(C)(C)c1nnc(NC(=O)c2ccc(Cl)nc2)s1	0%	-23%	3	43%	-4%	-2
Cc1nnc(NC(=O)c2cc(-c3ccco3)nc3ccccc23)s1	1%	-3%	·	6%	·	·
Cc1ncoc1C(=O)N1CCCC(C(=O)Nc2cccc(-c3ccc(F)cc3)c2)C1 (stereo not drawn)	0%	5%	-2	-28%	-9%	14
O=C(Nc1ccc2ccccc2c1)OC1CCS(=O)(=O)C1 (stereo not drawn)	·	·	·	·	0%	·
Cc1nc2ccccn2c1C(=O)Nc1ccc(Cl)cc1	-4%	38%	24*	59%	-17%	52
CO/N=C\CC(=O)Nc1ccc(F)cc1	1%	23%	6	12%	9%	-6
CCN(CC)CCNC(=O)NC(=O)c1ccc(Cl)cc1	10%	16%	1	16%	-5%	-4
COc1ccc(OC)c(C(c2nnnn2C2CCCC2)N2CCN(c3ccccc3)CC2)c1 (stereo not drawn)	-18%	?	17	?	?	-3
OC(c1cc(F)cc(Cl)c1)c1ncc(-c2ccc(Cl)cc2)[nH]1 (stereo not drawn)	·	·	·	·	-14%	·
N#CCC(=O)N/N=C\c1cccc(OC/C=C/c2ccccc2)c1	-5%	?	53*	263%	0%	122*
O=C(O)Cn1c(O)c(C=Nc2ccccc2)sc1=S	-3%	?	-2	12%	12%	10
COC(=O)c1ccccc1NS(=O)(=O)c1c(C)noc1C	-3%	13%	0	118%	-8%	-4
COC(=O)/C=C/CSC1=N/C(=C/c2ccc(-n3cncn3)cc2)C(=O)N1	0%	13%	10	?	40%	63
Cc1cc(C)nc(NC(=S)NC(=O)c2ccccc2F)n1	·	·	·	·	52%	·
CCOC(=O)CC(NC(=O)c1cc2cccc(OC)c2oc1=O)c1ccc(OC)cc1 (stereo not drawn)	-1%	15%	44*	12%	0%	102*
O=C1C(Cl)=C(N2CCCCCC2)C(=O)N1c1ccccc1	-7%	-13%	25*	-26%	35%	46
Cc1cccc(/C=N/n2c(C)cc(C)c(C#N)c2=O)c1	2%	?	-3	5.2µM*	0%	4
